What all share (format): functional
In assay [1] the test system is Plasmodium falciparum. Briefly: GSK_TCMDC: Inhibition of Plasmodium falciparum 3D7 in whole red blood cells, using parasite LDH activity as an index of growth. Test compounds present at 2uM.
The test system of assay [2] is Plasmodium falciparum. In words: GSK_TCMDC: Inhibition of Plasmodium falciparum Dd2 in whole red blood cells, using parasite LDH activity as an index of growth. Test compounds present at 2uM.
The test system of the next assay is HepG2. In words: GSK_TCMDC: Percent inhibition of human HepG2 cell line. Test compounds present at 10uM.

With `Cl.NOCCCCOc1ccc(Br)cc1`, the Inhibition (usually the drop in the measured response relative to a control, in per cent) in the assay on Plasmodium falciparum [1] is on record as 99%; with Plasmodium falciparum [2], 0%; in the assay on HepG2, 0%.
`CC(C)CNCc1ccc(-c2cccc(CNc3ccc4ncccc4c3)c2)cc1.O=C(O)C(F)(F)F`: the Inhibition in the assay with Plasmodium falciparum [1] stood at 96%; in the assay on Plasmodium falciparum [2], 31%; in the assay with HepG2, 29%.
In the case of `COc1cc(NC(=O)/C=C/c2cc(F)cc(F)c2F)cc(OCCN2CCCCC2)c1.O=C(O)C(=O)O`, the Inhibition in the assay on Plasmodium falciparum [1] worked out at 100%; with Plasmodium falciparum [2], 80%; in the assay on HepG2, 10%.
Regarding `COc1cc2c(cc1O)[C@@H]1[C@H](O)[C@@H](O)C=C3CCN(C2)[C@H]31` [PSEUDOLYCORINE], the values for the Inhibition in the assay with Plasmodium falciparum [1], in the assay with Plasmodium falciparum [2] and in the assay on HepG2 were 90%, 31% and 18%, respectively.
Regarding `Cc1ccc(S(=O)(=O)c2nc(S(=O)(=O)c3ccccc3)sc2NCC2CCCO2)cc1` (stereo unspecified), the values for the Inhibition in the assay on Plasmodium falciparum [1], in the assay with Plasmodium falciparum [2] and in the assay with HepG2 were 88%, 17% and 4%, respectively.
For `Br.N=c1n(CCN2CCCCC2)c2ccccc2n1CC(=O)c1cccc([N+](=O)[O-])c1`, in that order: 94%, 0% and 10%.
In the case of `O=C(c1ccco1)c1cn(CCOc2ccccc2)c2ccccc12`, the Inhibition in the assay on Plasmodium falciparum [1] is 98%; in the assay with Plasmodium falciparum [2] it was 10%; in the assay with HepG2 it was 5%.
With `O=C(NC1CCN(Cc2ccccc2)CC1)c1cc(C(=O)NC2CCN(Cc3ccccc3)CC2)cc(C(=O)NC2CCN(Cc3ccccc3)CC2)c1`, the Inhibition with Plasmodium falciparum [1] is on record as 100%; with Plasmodium falciparum [2] it was 100%; with HepG2, 13%.
As for `Cl.FC(F)(F)c1cc(Nc2ccc(Oc3ccccc3)cc2)c2cc(-c3ccncc3)ccc2n1`, the values for the Inhibition with Plasmodium falciparum [1], in the assay with Plasmodium falciparum [2] and in the assay on HepG2 were 100%, 70% and 0%, respectively.
On to `COc1cccc2sc(N3CCN(C(=O)c4ccc([N+](=O)[O-])o4)CC3)nc12`, for which the Inhibition with Plasmodium falciparum [1] is 95%; in the assay on Plasmodium falciparum [2], 67%; in the assay with HepG2, 0%.
In the case of `COc1cccc(CNC(=O)c2cnc(N3CCN(c4ccncc4)CC3)c(Cl)c2)c1.O=C(O)C(F)(F)F`, the Inhibition was found to be 89% with Plasmodium falciparum [1], 12% with Plasmodium falciparum [2] and 25% with HepG2.
Take `O=C(Cn1c(CCc2cccc(F)c2F)nc(=O)c2ccccc21)N(Cc1ccc(-c2ccc(C(F)(F)F)cc2)cc1)C1CCN(C2CCOCC2)CC1.O=C(O)C(O)C(O)C(=O)O`: the Inhibition is given as 100% with Plasmodium falciparum [1], 76% in the assay on Plasmodium falciparum [2] and 97% in the assay on HepG2.
As to `COc1ccc(C(=O)N[C@@H](CC(C)C)C(=O)NC2CC[C@@H](C)N(C(=O)Nc3ccc(Cl)cc3)CC2=O)cc1OCCN1CCOCC1` (stereo partly specified), the figures for the Inhibition in the assay on Plasmodium falciparum [1], with Plasmodium falciparum [2] and with HepG2 were 96%, 91% and 5%, respectively.
On the same counts, the results for `Cn1nc(-c2cccc(CN[C@@H]3CCc4ccc(O)cc43)c2)c2cnc(NC3CCCC3)nc21` are 100%, 76% and 6%.
Take `COc1ccc(CN2CCC(NCc3cccc(C(F)(F)F)c3)CC2)cc1.O=C(O)C(F)(F)F`: the Inhibition in the assay with Plasmodium falciparum [1] was found to be 99%; in the assay on Plasmodium falciparum [2] it was 8%; in the assay on HepG2 it was 6%.
For `CC(C)=CCN1CCC(C(=O)Nc2ccc(-c3nc4ccccc4[nH]3)cc2)CC1`, the Inhibition was 95% in the assay on Plasmodium falciparum [1], 0% with Plasmodium falciparum [2] and 0% with HepG2.
Turning to `Nc1nc(N)c2cc(S(=O)(=O)c3ccc4ccccc4c3)ccc2n1`, the Inhibition came to 95% in the assay with Plasmodium falciparum [1], 51% in the assay with Plasmodium falciparum [2] and 14% in the assay with HepG2.
Consider `O=C(O)C(F)(F)F.c1cncc(CCNCc2ccc(-c3ccc(-c4nc5ccccc5[nH]4)s3)cc2)c1`, for which the Inhibition in the assay with Plasmodium falciparum [1] is listed as 100%; with Plasmodium falciparum [2], 99%; with HepG2, 35%.
Consider `COc1cccc(OCC2CCCN(CCCCNC(=O)c3ccc(NC(=O)c4ccc(Cl)cc4)cc3)C2)c1` (stereo unspecified), for which the Inhibition in the assay with Plasmodium falciparum [1] is recorded as 100%; in the assay on Plasmodium falciparum [2] it was 49%; in the assay on HepG2, 33%.
`Cc1ccc(C(C#N)c2ccc3c(C(F)(F)F)cc(C(F)(F)F)nc3n2)cc1` (stereo unspecified): the Inhibition in the assay on Plasmodium falciparum [1] was found to be 96%; in the assay on Plasmodium falciparum [2] it was 36%; in the assay on HepG2 it was 14%.
Turning to `Cc1ccc2c(c1C)NC(=O)C21NN=C(c2ccccc2)S1` (stereo unspecified), the Inhibition is on record as 97% in the assay on Plasmodium falciparum [1], 65% in the assay on Plasmodium falciparum [2] and 31% in the assay on HepG2.
In the case of `CC(=O)Nc1cccc(C(=O)Nc2ccc(-c3cccc(-c4nc5cccc(C)c5[nH]4)c3)cc2)c1`, the Inhibition in the assay with Plasmodium falciparum [1] was 100%; in the assay on Plasmodium falciparum [2], 50%; with HepG2, 86%.
`CN(C)C(CNc1ncnc2cc(Cl)ccc12)Cc1ccccc1` (stereo unspecified): the results for the Inhibition with Plasmodium falciparum [1], with Plasmodium falciparum [2] and with HepG2 were 96%, 88% and 13%, respectively.
On the same counts, the results for `CC(=O)Nc1nc(C(=O)Nc2ccc(-c3ccc(-c4nc5cccc(C)c5[nH]4)cc3)cc2)cs1` are 100%, 53% and 42%.
With `CCN(CC)CCCC(C)Nc1ccnc2ccc(OC)cc12.Cl.O` (stereo unspecified), the Inhibition worked out at 100% in the assay on Plasmodium falciparum [1], 0% with Plasmodium falciparum [2] and 7% in the assay with HepG2.
On the same counts, the results for `CCOc1cc(C)ccc1C1CCN(CCCCNC(=O)c2ccc(-c3ccc(Cl)cn3)cc2)CC1.Cl` are 94%, 8% and 19%.
As for `O=C(Nc1ccc(S(=O)(=O)NCCCN2CCOCC2)cc1)c1cc(-c2ccccc2)[nH]n1`, the Inhibition in the assay with Plasmodium falciparum [1] was 82%; in the assay on Plasmodium falciparum [2] it was 29%; in the assay with HepG2 it was 16%.

For the origin of these results see ChEMBL document CHEMBL1157539, “Thousands of chemical starting points for antimalarial lead identification” (Nature, 2010).
